# From PubChem BioAssay (NCATS)
# Inconclusive results are not listed. Where a call stands in place of a potency, no number is given. A number with no mark means an inactive call. Activity calls are given as the source filed them. The call rests on the fitted dose curve; in most records, active means well fitted cell-killing curve with a large enough effect; inconclusive means small, poorly fitted or top-dose-only effect, or effect the other way; inactive means flat fitted curve, though single readings scatter. Where a SMILES comes first, the peptide text is derived from it. The star is where a group is joined. Cbz = O=C(OCc1ccccc1)*; CH2Cl = ClC*
# What was measured:
# Experiment in all cases: Primary qHTS to identify gynecologic anti-cancer compounds using libraries of approved drugs and bioactive compounds (AID 1345084); further: nearly all actives have a fitted effect of over 55% in size
# CASKI = details: Gynecologic cancer cell panel viability, ATPlite luminescence, 48 h; series mostly up to 57.5 µM
# Procedure, shortened: (§1)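 Cells, 1,000 per well, plated 16 h, then exposed 48 h at 37 C to compounds. Viability by ATPlite luminescence after 15 min at room temperature.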
# HeLa = details: Gynecologic cancer cell panel viability, ATPlite luminescence, 48 h; series mostly up to 57.5 µM
# Procedure, shortened: as §1
# JEG-3 = details: Gynecologic cancer cell panel viability, ATPlite luminescence, 48 h; series mostly up to 57.5 µM
# Procedure, shortened: as §1
# Hek293T = details: Gynecologic cancer cell panel viability, ATPlite luminescence, 48 h, control line for the selectivity index; series mostly up to 57.5 µM
# Procedure, shortened: as §1
# OV90 = details: Gynecologic cancer cell panel viability, ATPlite luminescence, 48 h; series mostly up to 57.5 µM
# Procedure, shortened: as §1
# PA-1 = details: Gynecologic cancer cell panel viability, ATPlite luminescence, 48 h; series mostly up to 57.5 µM
# Procedure, shortened: as §1
# Es-2 = details: Gynecologic cancer cell panel viability, ATPlite luminescence, 48 h; series mostly up to 57.5 µM
# Procedure, shortened: as §1
# Potency means the concentration at half of the fitted maximal effect.
smiles,measurement,setting,value
c1ccc(-c2cnn3cc(-c4ccc(OCCN5CCOCC5)cc4)cnc23)cc1,Potency,CASKI,inactive
same,Potency,HeLa,inactive
same,Potency,JEG-3,inactive
Cc1ccc(-c2c(C(=O)CCl)n(CCCO)c3ncnc(N)c23)cc1,Potency,CASKI,inactive
same,Potency,HeLa,inactive
same,Potency,Hek293T,inactive
same,Potency,JEG-3,inactive
same,Potency,OV90,inactive
same,Potency,PA-1,inactive
Cc1ccc(NC(=O)C(C)C)cc1C1CCN(Cc2ccc(Oc3ccc(F)c(F)c3)cc2)CC1,Potency,CASKI,inactive
same,Potency,HeLa,inactive
same,Potency,JEG-3,inactive
C/C(=N\N=C(N)N)c1cc(NC(=O)CCCCCCCCC(=O)Nc2cc(/C(C)=N/N=C(N)N)cc(/C(C)=N/N=C(N)N)c2)cc(/C(C)=N/N=C(N)N)c1,Potency,CASKI,inactive
same,Potency,HeLa,inactive
same,Potency,Hek293T,inactive
same,Potency,JEG-3,inactive
C=C1C(=O)OC2/C=C(\COC(C)=O)CC/C=C(\C=O)CC(OC(=O)C(C)CC)C12 (stereo not given),Potency,CASKI,inactive
same,Potency,HeLa,inactive
same,Potency,OV90,inactive
same,Potency,PA-1,11.2 µM (active)
CC(C)C[C@H](NC(=O)CNC(=O)OCc1ccccc1)C(=O)N[C@@H](Cc1ccccc1)C(=O)CCl (Cbz-Gly-Leu-Phe-CH2Cl),Potency,CASKI,inactive
same,Potency,HeLa,inactive
same,Potency,OV90,inactive
COCCNCc1ccc(-c2cc3nccc(Oc4ccc(NC(=O)C5(C(=O)Nc6ccc(F)cc6)CC5)cc4F)c3s2)nc1,Potency,Es-2,inactive
C=C[C@@]1(C)C=C2C(=O)C(O)=C3[C@](C)(C(=O)O)CC[C@@H]4C[C@]34[C@]2(O)C(=O)C1,Potency,Es-2,10 µM (active)
same,Potency,HeLa,inactive
same,Potency,Hek293T,11.2 µM (active)
same,Potency,PA-1,11.2 µM (active)
O=C(CCl)Nc1cccc(NC2=NS(=O)(=O)c3ccccc32)c1,Potency,Es-2,inactive
same,Potency,JEG-3,inactive
same,Potency,OV90,inactive
COc1cc(CCc2cc(NC(=O)c3ccc(N4CC(C)NC(C)C4)cc3)n[nH]2)cc(OC)c1 (stereo not given),Potency,CASKI,inactive
same,Potency,JEG-3,inactive
CCNC(=O)Nc1ccc(-c2nc3c(c(N4CCOCC4C)n2)CCN(C2COC2)C3)cc1 (stereo not given),Potency,CASKI,inactive
same,Potency,HeLa,inactive
same,Potency,Hek293T,2.82 µM (active)
same,Potency,JEG-3,inactive
same,Potency,PA-1,2.24 µM (active)
C=C1C(=O)O[C@@H]2[C@H]1CC(=O)[C@H](C)[C@@](O)(C(=O)/C=C/C)[C@H]2OC(=O)C(C)CC (stereo not given in full),Potency,CASKI,10 µM (active)
same,Potency,HeLa,inactive
same,Potency,Hek293T,10 µM (active)
same,Potency,JEG-3,inactive
same,Potency,OV90,inactive
same,Potency,PA-1,11.2 µM (active)
Fc1ccc2[nH]ccc2c1-c1nc(N2CCOCC2)c2sc(CN3CCN(CC4CC4)CC3)cc2n1,Potency,Es-2,inactive
same,Potency,HeLa,inactive
same,Potency,JEG-3,20 µM (active)
COc1cc(N2CCC(N3CCN(C)CC3)CC2)ccc1Nc1ncc(Cl)c(Nc2ccccc2P(C)(C)=O)n1,Potency,CASKI,10 µM (active)
same,Potency,HeLa,6.31 µM (active)
same,Potency,JEG-3,inactive
same,Potency,PA-1,11.2 µM (active)
CN(C)CCCn1cc(C2=C(c3c[nH]c4ccccc34)C(=O)NC2=O)c2ccccc21,Potency,Es-2,28.2 µM (active)
same,Potency,Hek293T,22.4 µM (active)
same,Potency,JEG-3,inactive
COC1CC/C=C(\C)C(=O)Nc2cc(O)cc(c2)CC(C)CC(OC)C(O)C(C)/C=C(\C)C1OC(N)=O (stereo not given),Potency,Es-2,inactive
same,Potency,HeLa,inactive
same,Potency,OV90,8.91 µM (active)
COc1ccc(C#Cc2ccc(C(=O)N3CCC[C@@H](O)C3)c(F)c2)cc1,Potency,Es-2,12.6 µM (active)
same,Potency,Hek293T,14.1 µM (active)
same,Potency,JEG-3,inactive
C=C1C(=O)OC2/C=C(/C)C3=CC(=O)C(C)(CC(OC(=O)/C(C)=C/COC(C)=O)C12)O3 (stereo not given),Potency,Es-2,7.08 µM (active)
same,Potency,HeLa,inactive
same,Potency,OV90,inactive
CCN(Cc1cc(Nc2nc(C)cn3c(-c4cn[nH]c4)cnc23)sn1)C(C)(C)CO,Potency,Es-2,3.16 µM (active)
same,Potency,Hek293T,3.55 µM (active)
CCCCCCCCn1cc(CN(CC)CC)c2cc(-c3cnc(N)nc3)ccc21,Potency,CASKI,inactive
same,Potency,HeLa,inactive
same,Potency,Hek293T,inactive
same,Potency,JEG-3,inactive
CC(C)CC(=O)c1c(O)cc2c(c1O)C(CC(C)C)C1=C(O2)C(C)(C)C(=O)C(C)(C)C1=O (stereo not given),Potency,Es-2,inactive
same,Potency,JEG-3,inactive
same,Potency,OV90,inactive
COc1cc(O)c2c(c1)C1OC1C[C@H](O)[C@H](O)C(=O)/C=C\C[C@H](C)OC2=O (stereo not given in full),Potency,HeLa,inactive
CCC(C)(OC(C)=O)C(=O)O[C@H]1[C@H](OC(C)=O)[C@]2(CO)[C@H](O)[C@H](O)[C@]3(C)C(=CCC4[C@@]5(C)CC[C@H](O[C@@H]6O[C@H](C(=O)O)[C@@H](O)[C@H](O[C@@H]7OC[C@H](O)[C@H](O[C@@H]8OC[C@H](O)[C@H](O)[C@H]8O)[C@H]7O)[C@H]6O[C@@H]6O[C@H](CO)[C@@H](O)[C@H](O)[C@H]6O)C(C)(C)C5CC[C@]43C)[C@@H]2CC1(C)C (stereo not given in full),"activity change, negative = cytotoxicity",Es-2,-8.22% [at 6.55 µM]
same,"activity change, negative = cytotoxicity",HeLa,-8.59% [at 6.55 µM]
same,"activity change, negative = cytotoxicity",Hek293T,-17.4% [at 6.55 µM]
same,"activity change, negative = cytotoxicity",JEG-3,-1.81% [at 6.55 µM]
same,"activity change, negative = cytotoxicity",PA-1,-11.2% [at 6.55 µM]
C=C1C(=O)O[C@@H]2[C@H]3C(C)=CC(=O)C3=C(C)CC[C@@H]12,Potency,HeLa,inactive
C=C(C)C(=O)O[C@H]1C[C@@](C)(O)C2(O)CCC(C)(/C=C3/OC(=O)C(COC)=C31)O2 (stereo not given in full),Potency,Es-2,11.2 µM (active)
same,Potency,HeLa,inactive
same,Potency,PA-1,10 µM (active)
Cc1cc(NC(=O)c2cccc(NC(=O)/C=C/CN(C)C)c2)ccc1Nc1nccc(-c2cccnc2)n1,Potency,Es-2,inactive
same,Potency,HeLa,inactive
same,Potency,JEG-3,inactive
same,Potency,OV90,inactive
CCCCNc1ncc(C(=O)NCc2ccc(-n3ccnc3)cc2)c(NC2CCC(O)CC2)n1 (stereo not given),Potency,Es-2,inactive
same,Potency,Hek293T,inactive
O=C(Nc1ccnc(NC(=O)C2CC2)c1)c1c(Cl)cccc1Cl,Potency,Es-2,22.4 µM (active)
same,Potency,HeLa,17.8 µM (active)
same,Potency,PA-1,15.8 µM (active)
CN1CCN(Cc2ccc(NC(=O)Cc3ccc(Oc4cc(NC(=O)C5CC5)ncn4)cc3)cc2C(F)(F)F)CC1,Potency,Es-2,7.94 µM (active)
same,Potency,HeLa,7.08 µM (active)
same,Potency,OV90,4.47 µM (active)
same,Potency,PA-1,5.62 µM (active)
